Assay [1] can be described thus: Quantitative High-Throughput drug screen in 47 multiple myeloma cell lines against the NCATS MIPE library collection: Karpas417_ECACC cell viability assay (AID 1918961). As to conditions: Karpas417 myeloma viability, CellTiter-Glo ATP luminescence, 48 h; viability (% of DMSO): at 45.8 µM (top of the series). The essentials:
(§1)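 We plated 500 myeloma cells per well, pinned in MIPE 4.0 compounds, and incubated for 48 hours at 37C. ATP was then quantified with CellTiter-Glo, with DMSO and media-only wells defining 100% and 0%.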
On the technique in general: ATP-based viability assays read luminescence as a measure of living cells.

Assay [2] is described as follows: Quantitative High-Throughput drug screen in 47 multiple myeloma cell lines against the NCATS MIPE library collection: JIM3_ECACC cell viability assay (AID 1918963; note: nearly all actives have a fitted effect of over 35% in size; note: potency is the fitted concentration of half-maximal effect). The essentials: (§2)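 Primary qHTS used for cherry-picking: cells at 500/well, library compounds for 48 h (37C, 5% CO2), luminescent ATP assay.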
Assay [3] is described as follows: Quantitative High-Throughput drug screen in 47 multiple myeloma cell lines against the NCATS MIPE library collection: INA6_PLB cell viability assay (AID 1918965; note: potency is the fitted concentration of half-maximal effect; nearly all actives have a fitted effect of over 55% in size). In a few lines:
as §1

A short description of assay [4]: Quantitative High-Throughput drug screen in 47 multiple myeloma cell lines against the NCATS MIPE library collection: JJN3_DSMZ cell viability assay (AID 1918966; note: potency is the fitted concentration of half-maximal effect; nearly all actives have a fitted effect of over 50% in size). In a few lines:
(§3)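 Inhibition of cell viability is measured here. Each line was plated at 500 cells per well, treated with MIPE 4.0 drugs, kept 48 hours at 37C, then assayed for ATP content by CellTiter-Glo luminescence.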

A short description of assay [5]: Quantitative High-Throughput drug screen in 47 multiple myeloma cell lines against the NCATS MIPE library collection: Karpas25_ECACC cell viability assay (AID 1918968; note: potency is the fitted concentration of half-maximal effect; nearly all actives have a fitted effect of over 35% in size). In a few lines: as §3
Assay [6] in a line: Quantitative High-Throughput drug screen in 47 multiple myeloma cell lines against the NCATS MIPE library collection: KMS12BM_JCRB cell viability assay (AID 1918971). Note: nearly all actives have a fitted effect of over 35% in size. Note: potency is the fitted concentration of half-maximal effect. In a few lines: (§4)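 CellTiter-Glo luminescence (ATP) after 48 h compound exposure, 37C/5% CO2; 500 cells/well; MIPE 4.0 approved/investigational drugs pinned in; DMSO = 100%, media only = 0% viability.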
The nature of assay [7]: Quantitative High-Throughput drug screen in 47 multiple myeloma cell lines against the NCATS MIPE library collection: KMS26_JCRB cell viability assay (AID 1918975). Note: nearly all actives have a fitted effect of over 45% in size. Note: potency is the fitted concentration of half-maximal effect. The essentials: as §4
Assay [8] in a line: Quantitative High-Throughput drug screen in 47 multiple myeloma cell lines against the NCATS MIPE library collection: NCIH929_DSMZ cell viability assay (AID 1918978). Note: potency is the fitted concentration of half-maximal effect; nearly all actives have a fitted effect of over 35% in size. The essentials:
(§5)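 Plated at 500 cells per well, myeloma lines received MIPE 4.0 compounds by pin tool. Following 48 h culture at 37 °C, CellTiter-Glo luminescence gave viability relative to DMSO and media-only controls.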

A short description of assay [9]: Quantitative High-Throughput drug screen in 47 multiple myeloma cell lines against the NCATS MIPE library collection: KHM11_PLB cell viability assay (AID 1918962). In a few lines: as §2
Assay [10] in a line: Quantitative High-Throughput drug screen in 47 multiple myeloma cell lines against the NCATS MIPE library collection: JIM1_ECACC cell viability assay (AID 1918964; note: potency is the fitted concentration of half-maximal effect). In a few lines:
as §3

Assay [11] is described as follows: Quantitative High-Throughput drug screen in 47 multiple myeloma cell lines against the NCATS MIPE library collection: KMS12PE_JCRB cell viability assay (AID 1918972). Note: potency is the fitted concentration of half-maximal effect; nearly all actives have a fitted effect of over 30% in size. The essentials:
as §1

Assay [12] in a line: Quantitative High-Throughput drug screen in 47 multiple myeloma cell lines against the NCATS MIPE library collection: KMS20_JCRB cell viability assay (AID 1918973). Note: potency is the fitted concentration of half-maximal effect; nearly all actives have a fitted effect of over 45% in size. The essentials: as §3
The nature of assay [13]: Quantitative High-Throughput drug screen in 47 multiple myeloma cell lines against the NCATS MIPE library collection: KMS21BM_JCRB cell viability assay (AID 1918974). Note: potency is the fitted concentration of half-maximal effect. As to conditions: ATP luminescence, 48 h; viability: at 45.8 µM (top of the series). In a few lines: as §3
A short description of assay [14]: Quantitative High-Throughput drug screen in 47 multiple myeloma cell lines against the NCATS MIPE library collection: MMM1_PLB cell viability assay (AID 1918976). In a few lines:
as §5

Assay [15] is described as follows: Quantitative High-Throughput drug screen in 47 multiple myeloma cell lines against the NCATS MIPE library collection: MOLP8_DSMZ cell viability assay (AID 1918977). Note: nearly all actives have a fitted effect of over 45% in size. Note: potency is the fitted concentration of half-maximal effect. In a few lines: as §5
Assay [16] in a line: Quantitative High-Throughput drug screen in 47 multiple myeloma cell lines against the NCATS MIPE library collection: H1112_PLB cell viability assay (AID 1918967; note: potency is the fitted concentration of half-maximal effect; nearly all actives have a fitted effect of over 30% in size). The essentials:
as §3

Assay [17] is described as follows: Quantitative High-Throughput drug screen in 47 multiple myeloma cell lines against the NCATS MIPE library collection: OCIMY1_PLB cell viability assay (AID 1918979). Note: nearly all actives have a fitted effect of over 35% in size. In a few lines:
as §5

The nature of assay [18]: Quantitative High-Throughput drug screen in 47 multiple myeloma cell lines against the NCATS MIPE library collection: KMS27_JCRB cell viability assay (AID 1918970). Note: potency is the fitted concentration of half-maximal effect; nearly all actives have a fitted effect of over 30% in size. To be noted: KMS27 myeloma cells, CellTiter-Glo ATP viability, 48 h; viability (% of DMSO): at 45.8 µM (top of the series). The essentials:
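Each line is seeded at 500 cells per well and treated with library compounds for 48 hours under 37 °C, 5% CO2. CellTiter-Glo is then added for 5 min at room temperature before median relative luminescence is recorded.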

Records with an inconclusive call do not appear. Activity calls are given as the source filed them. Calls come from the whole dose curve; as a rule, active = well fitted curve in the direction sought with a large enough effect; inconclusive = small, poorly fitted or top-dose-only effect, or another doubt; inactive = no such curve, though single readings can be large; an effect the other way counts as inactive or inconclusive.

Regarding `NS(=O)(=O)OC[C@@H]1C[C@@H](n2ccc3c(N[C@H]4CCc5ccccc54)ncnc32)C[C@H]1O`, the Potency entry in [1] is “inactive”. The Potency in [2] is 13200 nM (active); in assay [3], 118 nM (active); in assay [4] it was 1320 nM (active); in assay [5] it was 833 nM (active); in assay [6] it was 6620 nM (active); in assay [7], 2640 nM (active). In addition, the Potency in assay [8] was 833 nM (active).

Consider `CC[C@@]1([C@@H]2O[C@@H]([C@H]3O[C@@](O)(CO)[C@H](C)C[C@H]3C)C[C@H]2C)CC[C@H]([C@]2(C)CC[C@]3(C[C@H](O)[C@@H](C)[C@@H]([C@@H](C)[C@@H](OC)[C@H](C)C(=O)O)O3)O2)O1`, for which the Potency in assay [9] is 512 nM (active); in assay [2], 229 nM (active); in assay [10] it was 64.5 nM (active); in [3], 257 nM (active); in [4], 257 nM (active); in assay [5] it was 3230 nM (active). For the same compound, the Potency in [6] is 45.7 nM (active); in assay [11], 91.1 nM (active); in assay [12], 51.2 nM (active); in assay [13], 144 nM (active); in assay [7], 182 nM (active); in assay [14], 575 nM (active). The Potency in assay [15] is 204 nM (active); in assay [8] it was 288 nM (active).

As for `COc1ccc(S(=O)(=O)Nc2cccnc2Nc2ccc(O)cc2)cc1`, the Potency is 83.3 nM (active) in assay [3]; 1320 nM (active) in assay [4]; 105 nM (active) in assay [16]; 235 nM (active) in assay [5]; 74.3 nM (active) in assay [6]; 83.3 nM (active) in [12]. The Potency in assay [7] is 2640 nM (active); in assay [14], 1480 nM (active); in [15] it was 1180 nM (active); in assay [8], 1180 nM (active).

On to `CC(=CC(=O)Nc1ccccc1C(=O)O)c1ccc2ccccc2c1`, for which the Potency in assay [10] is 590 nM (active); in assay [5], 20900 nM (active); in assay [11], 23500 nM (active). The Potency result in assay [13] and in assay [17] was “inactive” each time.

For the compound `Cc1cncc2cccc(S(=O)(=O)N3CCCN(C(=O)CN)C[C@@H]3C)c12`, the Potency entry in assay [2], in assay [6], in [7] and in assay [15] was “inactive” each time. The Potency in assay [3] is 16600 nM (active); in [16] it was 20900 nM (active); in [18], 418 nM (active); in [11] it was 16600 nM (active); in [8], 18700 nM (active).

On to `CNC(=O)c1cccc(-c2ccc3c(N4CCOC[C@H]4C)nc(N4CCOC[C@H]4C)nc3n2)c1`, for which the Potency in assay [2] is 41.8 nM (active); in assay [10], 13.2 nM (active); in [3], 526 nM (active); in [4], 74.3 nM (active); in assay [5], 74.3 nM (active); in assay [6], 16.6 nM (active). Moreover, the Potency in [11] was 469 nM (active); in [12], 93.5 nM (active); in assay [13], 166 nM (active); in [7], 1180 nM (active); in assay [14] it was 16.6 nM (active); in [15], 23.5 nM (active). Moreover, the Potency in assay [8] is 16.6 nM (active).

For `COc1cc(OC)c(C=CS(=O)(=O)Cc2ccc(OC)c(NCC(=O)O)c2)c(OC)c1`, the Potency in assay [2] is 209 nM (active); in assay [10], 37.2 nM (active); in assay [3] it was 296 nM (active); in assay [4], 1050 nM (active); in assay [5], 332 nM (active); in assay [18] it was 74.3 nM (active). For the same compound, the Potency in assay [6] was 418 nM (active); in assay [11], 105 nM (active); in assay [12] it was 1180 nM (active); in assay [13] it was 83.3 nM (active); in assay [7], 1320 nM (active); in [14], 743 nM (active). In addition, in assay [15], the Potency was 2090 nM (active).

Source of the values: PubChem BioAssay (NCATS).
